The values below come from PubChem BioAssay (EPA / NIEHS).

What is called AC50 is the midpoint of the concentration-response curve, whichever way the signal moves.

Inconclusive results are not listed. Activity calls are given as the source filed them. Rule for the calls, unless noted: active = hit-call score of the fitted dose curve at least 0.9, where 1 is the maximum; inconclusive = response in the unintended direction; inactive = score below 0.9.

Assay [1] addresses Cellular tumor antigen p53 (Homo sapiens) (UniProt P04637). Nature of the assay: TOX21_p53_BLA_p2_ratio: Tox21 HCT-116 p53 Agonism Beta-lactamase Assay, Ratio, Phase 2 (AID 2283592). In outline: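 HCT116 p53-bla; 4000 cells/well; 5 h pre-incubation; cpd in DMSO, 217-fold dilution; 16 h 37C/5% CO2; CCF4-AM 2 h RT; Ex 405, Em 460/530 ratio; DMSO = baseline; positive fitting direction.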

The nature of assay [2]: TOX21_p53_BLA_p3_viability: Viability Assessment in the Tox21 HCT-116 p53 Agonism Beta-lactamase Assay, Phase 3 (AID 2283593).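 Note: cells exposed to compound for 16 h before reading.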 Summed up: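 HCT116 cells, 4000/well, dosed 5 h after plating by pin transfer (217-fold dilution from DMSO stock) and incubated 16 h at 37C, 5% CO2. Viability read as ATP luminescence with CellTiter-Glo after 30 min at room temperature.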
For assay [3], the target named is Cellular tumor antigen p53 (Homo sapiens) (UniProt P04637). Nature of the assay: TOX21_p53_BLA_p5_ratio: Tox21 HCT-116 p53 Agonism Beta-lactamase Assay, Ratio, Phase 5 (AID 2283599). In outline:
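HCT-116 p53-bla cells (4000/well) plated 5 h, dosed with compound (217-fold DMSO dilution) for 16 h at 37 C; CCF4-AM substrate 2 h at room temperature. Activity is the 460/530 nm emission ratio (405 nm excitation), fitted in gain-of-signal direction versus DMSO.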

The nature of assay [4]: TOX21_p53_BLA_p5_viability: Viability Assessment in the Tox21 HCT-116 p53 Agonism Beta-lactamase Assay, Phase 5 (AID 2283600). Summed up:
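4000 cells/well; 5 h pre-incubation; DMSO compounds pin-transferred, 217-fold dilution; 16 h, 37C/5% CO2; CCF4-AM 2 h RT; CellTiter-Glo 30 min RT; luminescence.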

Assay [5] has as its target Cellular tumor antigen p53 (Homo sapiens) (UniProt P04637). Nature of the assay: TOX21_p53_BLA_p4_ratio: Tox21 HCT-116 p53 Agonism Beta-lactamase Assay, Ratio, Phase 4 (AID 2283601). In outline:
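HCT-116 p53 beta-lactamase reporter cells (4000/well) preincubated 5 h, then compound (217-fold dilution of DMSO stock) for 16 h at 37C. CCF4-AM substrate added 2 h at room temperature; 460/530 nm emission ratio fitted upward versus DMSO.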

Assay [6] can be described thus: TOX21_p53_BLA_p4_viability: Viability Assessment in the Tox21 HCT-116 p53 Agonism Beta-lactamase Assay, Phase 4 (AID 2283597).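 Note: hits lower the luminescence signal meaning cytotoxicity.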 Summed up: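 Cells plated, 5 h pre-incubation; DMSO compounds pinned (217-fold dilution); 16 h, 37C/5% CO2; CCF4-AM 2 h RT; CellTiter-Glo 30 min RT; luminescence read.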
Assay [7] in a line: ACEA_ER_AUC_viability: ACEA Biosciences xCELLigence Real-Time Cell Analysis on Estrogen Receptor Agonism for Viability (AID 2283782).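 Note: continuous compound exposure with impedance area under curve over 80 h; hit means loss of impedance signal meaning reduced cell growth or viability.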 In outline:
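T47D cells preconditioned in phenol red-free RPMI with charcoal-stripped FBS, then dosed with 8-point 1:4 series from 100 uM (up to 0.5% DMSO). Impedance monitored up to ~80 h; area-under-curve loss versus DMSO taken as viability.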

Assay [8] is described as follows: CCTE_Harrill_HTTr_Viability_MCF7: CCTE's 6-hour Cell Viability Assessment for the High-Throughput Transcriptomics (HTTr) Platform, in MCF-7 cells cultured in DMEM + 10% fetal bovine serum, Harrill Lab (AID 2284010; active = hit-call score of the fitted dose curve at least 0.9, where 1 is the maximum; inactive = score below 0.9). Summed up: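 Membrane integrity was scored by high-content imaging of propidium iodide dye exclusion after a 6 h exposure across an eight-point dilution series. Data were fitted bidirectionally relative to DMSO as negative control and baseline.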

Assay [9] is described as follows: CCTE_Harrill_HTTr_Apoptosis_MCF7: CCTE's 6-hour Apoptosis Assessment for the High-Throughput Transcriptomics (HTTr) Platform, in MCF-7 cells cultured in DMEM + 10% fetal bovine serum, Harrill Lab (AID 2284011; active = hit-call score of the fitted dose curve at least 0.9, where 1 is the maximum; inactive = score below 0.9). Summed up:
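MCF-7 (DMEM + 10% FBS), 384-well; 8-pt dilution series, 6 h chemical exposure; caspase-3/7 activation via CellEvent Caspase 3/7 Green, HCI; bidirectional fit vs DMSO.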

Assay [10] in a line: CCTE_Harrill_HTTr_CellCount_MCF7: CCTE's Cell Proliferation Assessment for the High-Throughput Transcriptomics (HTTr) Platform, Harrill Lab (AID 2284012).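 Note: cells exposed to compound for six hours; intended direction is loss of nuclei count meaning fewer cells.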 Summed up:
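MCF-7 cells were exposed for 6 h to an eight-point dilution series; Hoechst-labeled nuclei were counted by high content imaging. Curves were fitted bidirectionally against DMSO as negative control and baseline, with signal loss indicating reduced cell count.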

Assay [11] concerns the target Cellular tumor antigen p53 (Homo sapiens) (UniProt P04637). Nature of the assay: TOX21_p53_BLA_p3_ratio: Tox21 HCT-116 p53 Agonism Beta-lactamase Assay, Ratio, Phase 3 (AID 2283596). Summed up: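 HCT116 p53-bla cells (4000/well) given compound in DMSO (217-fold dilution) after 5 h, incubated 16 h at 37C. CCF4-AM substrate 2 h at room temperature; 460/530 nm emission ratio, gain fitted against DMSO.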

Cellular tumor antigen p53 (Homo sapiens), sequence (P04637 whole entry, looked up): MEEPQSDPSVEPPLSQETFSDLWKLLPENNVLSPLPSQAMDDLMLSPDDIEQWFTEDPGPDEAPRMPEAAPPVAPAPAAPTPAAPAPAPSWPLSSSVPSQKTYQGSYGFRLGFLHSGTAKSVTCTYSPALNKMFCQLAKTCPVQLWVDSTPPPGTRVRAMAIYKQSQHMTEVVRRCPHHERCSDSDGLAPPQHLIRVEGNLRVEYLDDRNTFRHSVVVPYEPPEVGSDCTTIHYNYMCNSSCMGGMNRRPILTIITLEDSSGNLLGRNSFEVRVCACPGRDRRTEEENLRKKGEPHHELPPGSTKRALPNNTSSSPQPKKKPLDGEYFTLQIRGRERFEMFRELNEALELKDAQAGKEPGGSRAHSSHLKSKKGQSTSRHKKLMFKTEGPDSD

Regarding `NC(CO)C(=O)NNCc1ccc(O)c(O)c1O` (centres undefined), the outcome in [1], in [2], in assay [3], in [4] and in assay [5] was inactive.
As for `Oc1ccc(C(O)CNCCCCCCNCC(O)c2ccc(O)c(O)c2)cc1O` (centres undefined), the result in [1], in assay [2], in assay [3] and in [4] was inactive.
Consider `COc1cc(C(=O)N2CCCCCCC2)cc(OC)c1OC`, for which the outcome in assay [1], in [2], in assay [6], in assay [4] and in [5] was inactive.
`CC(=O)OCC(=O)[C@@]1(O)[C@H](C)C[C@H]2[C@@H]3C[C@H](F)C4=CC(=O)C=C[C@]4(C)[C@H]3[C@@H](O)C[C@@]21C`: the outcome in assay [1], in [2], in [6] and in assay [5] was inactive.
Take `CCCCCCCC/C=C\CCCCCCCC(=O)OCCCC`: the result in [1], in assay [2] and in [4] was inactive.
For `COC(C)OC`, the result in assay [1], in assay [2], in [4] and in assay [5] was inactive.
As for `COCCOC(=O)CC#N`, the outcome in assay [1], in [2], in assay [3], in assay [4] and in assay [5] was inactive. Also, the concentration at half-maximal activity (AC50) in [7] was 50 µM (active).
Turning to `CCC(C=O)CC`, the outcome in assay [1], in assay [2], in assay [3] and in assay [5] was inactive.
For the molecule `Cc1cccc(O)c1N`, the outcome in assay [1], in [2], in assay [3] and in assay [5] was inactive.
On to `CCCCc1ncc(/C=C(\Cc2cccs2)C(=O)O)n1Cc1ccc(C(=O)O)cc1`, for which the result in [1], in assay [2], in assay [3] and in [5] was inactive.
Turning to `O=C(c1ccc(Cl)cc1)c1ccc(Cl)cc1`, the outcome in [1], in assay [2], in assay [6], in [4], in assay [5] and in assay [7] was inactive. For the same molecule, the outcome in assay [8], in assay [9] and in assay [10] was inactive.
For the molecule `CS(=O)(=O)CCNCc1ccc(-c2ccc3ncnc(Nc4ccc(OCc5cccc(F)c5)c(Cl)c4)c3c2)o1`, the result in assay [1], in [2], in [3] and in [5] was inactive.
Turning to `CCN1C(=O)c2ccccc2C1Nc1ccc(OCCN2CCCCC2)cc1` (centres undefined), the result in assay [1], in assay [2], in assay [3] and in assay [5] was inactive.
Take `CCN(CC)CC(=O)Nc1c(C)cccc1C`: the result in assay [1], in [2], in assay [3] and in assay [5] was inactive.
For the molecule `NCC1CCC(C(=O)Oc2ccc(CCC(=O)O)cc2)CC1` (centres undefined), the outcome in assay [1], in [2], in assay [6] and in assay [5] was inactive.
With `OC[C@H]1O[C@@H](OCCc2ccc(O)cc2)[C@H](O)[C@@H](O)[C@@H]1O`, the outcome in assay [1], in assay [2], in [4] and in assay [5] was inactive.
In the case of `O=C1c2ccccc2C(=O)N1CO`, the outcome in assay [1], in assay [2], in [3], in assay [4] and in [5] was inactive.
Take `C=CC(C)CCC=C(C)C` (centres undefined): the result in [1], in [2], in [4] and in [5] was inactive.
On to `COCc1ccc(COC)cc1`, for which the result in assay [1], in assay [2], in assay [6] and in assay [5] was inactive.
On to `CN1CCN(c2cc3c(cc2F)c(=O)c(C(=O)O)cn3-c2ccc(F)cc2)CC1`, for which the outcome in assay [1], in assay [2], in [3], in [4] and in assay [5] was inactive.
With `Cc1ccccc1N1C(=O)c2cc(S(N)(=O)=O)c(Cl)cc2NC1C` (centres undefined), the result in assay [1], in assay [2], in assay [6], in assay [4] and in [5] was inactive.
Turning to `CC(N)CN` (centres undefined), the outcome in assay [1], in assay [2], in assay [3] and in assay [5] was inactive.
As for `Nc1cc(C(=O)O)c(O)c(S(=O)(=O)O)c1`, the result in assay [1], in assay [2], in assay [3] and in assay [4] was inactive.
With `FC(F)(F)c1ccccc1-n1ccnc1`, the outcome in assay [1], in assay [2], in assay [3] and in assay [4] was inactive.
For the molecule `CC(C)C(=O)OCC(C)(C)C(O)C(C)C` (centres undefined), the result in [1], in assay [2], in assay [3], in [4] and in [5] was inactive.
Consider `CC1(C)O[C@@H]2C[C@H]3[C@@H]4CCC5=CC(=O)CC[C@]5(C)[C@@]4(F)[C@@H](O)C[C@]3(C)[C@]2(C(=O)CCl)O1`, for which the result in [1], in assay [2], in assay [6], in assay [4] and in assay [5] was inactive.
Regarding `O=C(Oc1ccccc1C(=O)O)c1ccccc1O`, the result in assay [1], in assay [2], in assay [6], in assay [4] and in [5] was inactive.
Take `C=CCCCCCC`: the result in [1], in assay [2], in [3] and in [4] was inactive.
Take `Cc1cccc(C)c1NC(=O)NC1=CCCN1C`: the outcome in assay [1], in assay [2] and in assay [6] was inactive.
`N[C@@H](C(=O)N[C@@H]1C(=O)N2C(C(=O)O)=C(Cl)CC[C@H]12)c1ccccc1`: the result in assay [1], in [2], in [3] and in assay [4] was inactive.
For `COc1ccc(-c2cc(=O)c3c(O)cc(O[C@@H]4O[C@H](CO[C@@H]5O[C@@H](C)[C@H](O)[C@@H](O)[C@H]5O)[C@@H](O)[C@H](O)[C@H]4O)cc3o2)cc1O`, the outcome in assay [1], in assay [2], in assay [4] and in [5] was inactive.
On to `CC(=O)OCC1=C(C(=O)O)N2C(=O)[C@@H](NC(=O)Cc3ccccc3)[C@H]2SC1`, for which the outcome in [1], in assay [2], in assay [6] and in [5] was inactive.
With `CN[C@@H]1CCc2[nH]c3ccc(C(N)=O)cc3c2C1`, the outcome in assay [1], in assay [2], in [3] and in [5] was inactive.
For the molecule `CCN(CCO)CCCC(C)Nc1ccnc2cc(Cl)ccc12` (centres undefined), the result in assay [1], in assay [2], in assay [3], in assay [4] and in assay [5] was inactive.
`CCC(O)c1ccccc1` (centres undefined): the result in [1], in assay [2], in [4] and in assay [5] was inactive.
On to `COC(=O)CC[C@H](N)C(=O)O`, for which the outcome in [1], in assay [2] and in assay [3] was inactive.
Turning to `Cc1cc(N)c(S(=O)(=O)O)cc1Cl`, the outcome in assay [1], in assay [2] and in assay [3] was inactive.
For `Cc1scc2c1N(C(=O)CN1CCN(C)CC1)c1ccccc1NC2=O`, the outcome in [1], in assay [2] and in assay [3] was inactive.
As for `CC(C(=O)O)c1ccc(C(=O)c2cccs2)cc1` (centres undefined), the outcome in assay [1], in assay [11] and in assay [6] was inactive.
For `C=CC[N+]1([C@H]2C[C@H]3[C@@H]4CC[C@H]5C[C@H](O)[C@@H](N6CCOCC6)C[C@]5(C)[C@H]4CC[C@]3(C)[C@H]2OC(C)=O)CCCC1`, the outcome in assay [1], in assay [11], in assay [6] and in assay [3] was inactive.
For the molecule `Nc1cccc([N+](=O)[O-])c1`, the result in assay [1], in [11], in [6], in assay [3] and in assay [4] was inactive.
Regarding `COC(=O)C(C)O` (centres undefined), the result in assay [1], in assay [11], in assay [6] and in assay [3] was inactive.
